Consider seven molecules from PubChem BioAssay (NCI).

About 83,000 compounds went through this panel and 20% of them were active in at least one assay; those are over-represented in the sample as a whole.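 Results are percent growth after 48 hours of single-concentration exposure. 100 means growth as in untreated cells, lower positive values show inhibition; negative values down to -100 show cell death.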 A number with no mark means an inactive call. Active and inactive are the calls of the source. How the source made its calls: active means growth percent below 10; inactive means the rest.

Among the test systems are SK-MEL-2 melanoma; EKVX NSCLC; SN12C renal; UO-31 renal; TK-10 renal; ACHN renal; CAKI-1 renal; A498 renal; CCRF-CEM leukemia; MOLT-4 leukemia; SR leukemia; RPMI-8226 leukemia; OVCAR-8 ovarian; OVCAR-5 ovarian; OVCAR-4 ovarian; SK-OV-3 ovarian; IGROV1 ovarian; OVCAR-3 ovarian; NCI/ADR-RES ovarian; HS 578T breast.
Holding throughout (experiment): NCI-60 one-dose screen, 48 h (100 = growth as untreated, 0 = no growth, -100 = all killed)
Conditions in all cases: 10 µM unless noted

Turning to `C=C1c2nc3ccccc3n2C=C(c2ccc(Cl)cc2)N1Cc1ccc(OC)cc1`, the growth in the assay on SK-MEL-2 melanoma is 70.4%; in the assay with EKVX NSCLC it was 71.3%; in the assay on SN12C renal, 92.2%; with UO-31 renal it was 52.2%; in the assay on TK-10 renal, 138%; with ACHN renal, 89.5%. The growth in the assay with CAKI-1 renal was 85.7%; in the assay with A498 renal, 90.5%; with CCRF-CEM leukemia, 86.3%; in the assay on MOLT-4 leukemia, 64.8%; in the assay with SR leukemia, -2.2% (active); in the assay on RPMI-8226 leukemia, 30.9%. For the same molecule, the growth is 91.1% in the assay on OVCAR-8 ovarian; 72.1% with OVCAR-5 ovarian; 71.6% in the assay on OVCAR-4 ovarian; 85.8% with SK-OV-3 ovarian; 55.2% in the assay on IGROV1 ovarian; 85.4% in the assay on OVCAR-3 ovarian. The growth with NCI/ADR-RES ovarian was 62.7%.
In the case of `O=C1/C(=C/N2N=C(c3ccc4ccccc4c3)CC2c2ccccc2O)SC(=S)N1c1cccnc1` (configuration not stated), the growth in the assay with SK-MEL-2 melanoma was 100%; with EKVX NSCLC it was 43.2%; in the assay with SN12C renal, 39.5%; in the assay with UO-31 renal it was 11.6%; in the assay with TK-10 renal, 60.1%; in the assay on ACHN renal it was 43.6%. In addition, the growth is 41.9% with CAKI-1 renal; 14.3% with A498 renal; 11.7% in the assay with CCRF-CEM leukemia; 19.2% with MOLT-4 leukemia; 29.2% with SR leukemia; -8.29% (active) with RPMI-8226 leukemia. Further, the growth in the assay on OVCAR-8 ovarian was 28.3%; with OVCAR-5 ovarian, 68.6%; in the assay with OVCAR-4 ovarian it was 66.1%; in the assay on SK-OV-3 ovarian, 39.4%; with IGROV1 ovarian it was 26.4%; with OVCAR-3 ovarian, 7.76% (active). In addition, the growth in the assay with HS 578T breast is 13.2%; in the assay with NCI/ADR-RES ovarian, 23.6%.
Consider `CCN=C1C=CC(=C(c2ccc(N)cc2)c2ccc(N(CC)CC)c(C)c2)C=C1`, for which the growth with SK-MEL-2 melanoma is -15.3% (active); in the assay with EKVX NSCLC, 10.6%; in the assay with SN12C renal it was -14% (active); in the assay with UO-31 renal, 3.22% (active); in the assay with TK-10 renal, 15.4%; in the assay on ACHN renal it was -2.24% (active). Besides, the growth in the assay with CAKI-1 renal is 14.1%; in the assay on A498 renal, -26.5% (active); in the assay with CCRF-CEM leukemia it was -19.5% (active); in the assay on MOLT-4 leukemia, -4.13% (active); in the assay on SR leukemia it was -17.6% (active); in the assay on RPMI-8226 leukemia, -30.8% (active). For the same molecule, the growth in the assay on OVCAR-8 ovarian was 1.54% (active); in the assay with OVCAR-5 ovarian, 18.2%; in the assay with OVCAR-4 ovarian, 24.2%; in the assay on SK-OV-3 ovarian it was 6.51% (active); in the assay on IGROV1 ovarian, 11.6%; in the assay on OVCAR-3 ovarian, -28.9% (active). Moreover, the growth is -24.6% (active) with HS 578T breast and 67.7% in the assay with NCI/ADR-RES ovarian.
Consider `COc1cccc(C2=NN3C(C2)c2cc(Br)cc(OC)c2OC32CCN(Cc3ccccc3)CC2)c1` (configuration not stated), for which the growth in the assay on SK-MEL-2 melanoma is 102%; in the assay on EKVX NSCLC, 94.8%; in the assay on SN12C renal, 98.7%; with UO-31 renal it was 85.3%; in the assay on TK-10 renal it was 108%; in the assay on ACHN renal it was 102%. The growth is 90.3% with CAKI-1 renal; 104% with A498 renal; 109% in the assay with CCRF-CEM leukemia; 106% with MOLT-4 leukemia; 111% with SR leukemia; 107% in the assay on RPMI-8226 leukemia. The growth was 104% with OVCAR-8 ovarian; 105% with OVCAR-5 ovarian; 90.8% with OVCAR-4 ovarian; 106% in the assay on SK-OV-3 ovarian; 98.6% in the assay with IGROV1 ovarian; 105% in the assay with OVCAR-3 ovarian. In addition, the growth in the assay on HS 578T breast was 94.7%; with NCI/ADR-RES ovarian, 105%.
Regarding `O=c1c2c3c(sc2nc(N/N=C/c2cn(-c4ccccc4)nc2-c2ccc(Cl)cc2)n1Cc1ccccc1)CCCC3`, the growth in the assay with SK-MEL-2 melanoma was 103%; in the assay on EKVX NSCLC, 106%; with SN12C renal it was 127%; with UO-31 renal, 95.9%; with TK-10 renal, 129%; in the assay on ACHN renal, 117%. Also, the growth is 98.9% in the assay on CAKI-1 renal; 112% with A498 renal; 109% in the assay on CCRF-CEM leukemia; 22% in the assay on MOLT-4 leukemia; 59.3% with SR leukemia; 119% in the assay on RPMI-8226 leukemia. Besides, the growth with OVCAR-8 ovarian is 98.2%; in the assay on OVCAR-5 ovarian, 121%; in the assay on OVCAR-4 ovarian, 109%; in the assay with SK-OV-3 ovarian, 102%; in the assay with IGROV1 ovarian, 92.4%; with OVCAR-3 ovarian, 106%. The growth in the assay with NCI/ADR-RES ovarian was 108%.
Consider `O=C1/C(=C/c2ccc3c(c2)OCO3)SC(=S)N1CCc1ccc(O)cc1`, for which the growth was 100% with SK-MEL-2 melanoma; 98.8% with EKVX NSCLC; 92.1% in the assay with SN12C renal; 58.8% in the assay with UO-31 renal; 81.3% with TK-10 renal; 97.2% in the assay with ACHN renal. Besides, the growth in the assay with CAKI-1 renal was 81%; with A498 renal, 111%; with CCRF-CEM leukemia it was 56.7%; in the assay with MOLT-4 leukemia, 87.3%; in the assay on SR leukemia, 101%; in the assay with RPMI-8226 leukemia it was 89.8%. Moreover, the growth in the assay on OVCAR-8 ovarian is 101%; with OVCAR-5 ovarian, 111%; with OVCAR-4 ovarian, 82.9%; in the assay on SK-OV-3 ovarian, 104%; with IGROV1 ovarian it was 75.9%; with OVCAR-3 ovarian, 101%. Further, the growth in the assay with HS 578T breast was 96.7%; in the assay on NCI/ADR-RES ovarian, 97.4%.
Consider `C#Cc1cccc(NC(=O)c2ccccc2NC(=O)CCl)c1`, for which the growth in the assay on SK-MEL-2 melanoma is 90.2% [8.25 µM]; in the assay with EKVX NSCLC it was 94.1% [8.25 µM]; in the assay with SN12C renal, 64.6% [8.25 µM]; in the assay with UO-31 renal it was 86.9% [8.25 µM]; in the assay on TK-10 renal it was 91% [8.25 µM]; in the assay with ACHN renal, 92% [8.25 µM]. Further, the growth is 87.9% [8.25 µM] in the assay with CAKI-1 renal; 107% [8.25 µM] with A498 renal; 50.4% [8.25 µM] in the assay on CCRF-CEM leukemia; 70.3% [8.25 µM] with MOLT-4 leukemia; 62.1% [8.25 µM] in the assay on SR leukemia; 99.5% [8.25 µM] with RPMI-8226 leukemia. Besides, the growth in the assay on OVCAR-8 ovarian is 60.6% [8.25 µM]; in the assay on OVCAR-5 ovarian, 118% [8.25 µM]; in the assay with OVCAR-4 ovarian, 82.3% [8.25 µM]; with SK-OV-3 ovarian, 95.2% [8.25 µM]; in the assay with IGROV1 ovarian, -26.1% [8.25 µM] (active); with OVCAR-3 ovarian it was 90.6% [8.25 µM]. In the assay with NCI/ADR-RES ovarian, the growth is 81.1% [8.25 µM].
